Results reported in the supplement of paper PMC10849652.
The full data set covers some 8,800 targets. This sample favours those with a hit. About 0.5% of all pairs of compound and target were hits. Values without a mark were called inactive.

How the values were obtained:
Assay in all cases: log2 fold change, soluble protein after heating vs DMSO (PISA); higher = thermal stabilisation; K562 lysate, 10 uM; active = over 0.2 and 3.5 SD of the protein, either way, in both replicates (recomputed)
[1] = compound: CN1CC[C@H](c2c(O)cc(O)c3c(=O)cc(-c4ccccc4Cl)oc23)[C@H](O)C1 [alvocidib]
Procedure, shortened: (§1)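 The values are log-two fold changes in thermal stability compared with solvent controls and come from duplicates. They were obtained by TMTpro 16plex LC-MS/MS, with channel sums equalised, on the supernatant after 21,000xg for 90 min. That supernatant came from crude K562 extract at 1 mg/mL protein treated with 10 μM compound for 30 min, heated for 3 min across 48°C-58°C, pooled and brought to 0.5% NP-40 at 4°C.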

[2] = compound: CN1CCc2c(c3ccccc3n2Cc2ccc(C(=O)NO)cc2)C1 [Tubastatin A]
Procedure, shortened: as §1

[3] = compound: CNC(=O)C1=CC=CC=C1NC2=NC(=NC=C2Cl)NC3=C(C=C(C=C3)N4CCOCC4)OC
Procedure, shortened: as §1

[4] = compound: CNC(=O)c1ccc(Nc2ncc(C(F)(F)F)c(NCc3nccnc3N(C)S(C)(=O)=O)n2)cc1 [defactinib]
Procedure, shortened: as §1

[5] = compound: CNc1nc(-c2ccc3c(N)n[nH]c3c2)cc(N2C[C@@H](C(=O)NC3CCCCC3)CC[C@H]2C)n1
Procedure, shortened: as §1

[6] = compound: COC(=O)N[C@@H](C)CNc1nccc(-c2cn(C(C)C)nc2-c2cc(Cl)cc(NS(C)(=O)=O)c2F)n1 [encorafenib]
Procedure, shortened: as §1

[7] = compound: COC(=O)[C@H](CCSC)NC(=O)C1=C(C=C(C=C1)NC[C@H](CS)N)C2=CC=CC=C2
Procedure, shortened: as §1

[8] = compound: COc1cc(Nc2ncc3c(n2)-c2ccc(Cl)cc2C(c2c(F)cccc2OC)=NC3)ccc1C(=O)O [alisertib]
Procedure, shortened: as §1

[9] = compound: COc1cc2nc(-c3cc(F)ccc3O)nc(N[C@@H]3CNC[C@H]3C(C)(C)O)c2cc1OC
Procedure, shortened: as §1

[10] = compound: COc1cc2ncnc(Nc3ccc(F)c(Cl)c3)c2cc1OCCCN1CCOCC1 [gefitinib]
Procedure, shortened: as §1

Sequence of UniProt Q9NUA8 (Q9NUA8 whole entry, looked up): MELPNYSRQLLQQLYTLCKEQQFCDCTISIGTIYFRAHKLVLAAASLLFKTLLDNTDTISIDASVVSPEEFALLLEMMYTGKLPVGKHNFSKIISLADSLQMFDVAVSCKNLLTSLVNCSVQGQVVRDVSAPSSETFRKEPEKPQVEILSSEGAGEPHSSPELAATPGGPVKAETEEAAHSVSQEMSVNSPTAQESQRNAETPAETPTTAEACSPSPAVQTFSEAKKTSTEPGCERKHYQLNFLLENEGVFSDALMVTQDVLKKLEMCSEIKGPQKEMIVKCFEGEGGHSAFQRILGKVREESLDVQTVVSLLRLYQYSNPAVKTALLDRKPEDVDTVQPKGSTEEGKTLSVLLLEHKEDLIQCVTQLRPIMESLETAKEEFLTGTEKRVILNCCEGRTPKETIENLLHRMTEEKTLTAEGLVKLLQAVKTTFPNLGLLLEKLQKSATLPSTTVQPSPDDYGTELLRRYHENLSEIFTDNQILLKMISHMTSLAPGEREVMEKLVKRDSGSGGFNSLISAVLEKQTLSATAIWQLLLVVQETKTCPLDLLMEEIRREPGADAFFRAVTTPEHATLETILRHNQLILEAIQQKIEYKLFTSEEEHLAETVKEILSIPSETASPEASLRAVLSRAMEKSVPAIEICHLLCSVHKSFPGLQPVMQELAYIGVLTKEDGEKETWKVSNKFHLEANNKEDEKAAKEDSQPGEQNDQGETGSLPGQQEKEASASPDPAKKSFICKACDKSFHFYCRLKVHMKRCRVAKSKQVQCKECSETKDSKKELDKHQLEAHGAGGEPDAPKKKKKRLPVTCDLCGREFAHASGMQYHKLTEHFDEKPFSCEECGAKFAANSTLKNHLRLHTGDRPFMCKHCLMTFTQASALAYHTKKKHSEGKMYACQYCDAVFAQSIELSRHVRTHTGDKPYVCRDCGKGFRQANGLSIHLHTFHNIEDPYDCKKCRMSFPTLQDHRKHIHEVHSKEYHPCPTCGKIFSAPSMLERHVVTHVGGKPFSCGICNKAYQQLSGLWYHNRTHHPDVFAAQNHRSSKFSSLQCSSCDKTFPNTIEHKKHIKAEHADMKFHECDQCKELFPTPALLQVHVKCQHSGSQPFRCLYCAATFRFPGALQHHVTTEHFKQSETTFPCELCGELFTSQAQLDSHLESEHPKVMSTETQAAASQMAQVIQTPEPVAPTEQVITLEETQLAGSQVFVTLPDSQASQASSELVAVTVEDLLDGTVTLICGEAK
Sequence of UniProt Q5VUA4 (Q5VUA4 whole entry, looked up): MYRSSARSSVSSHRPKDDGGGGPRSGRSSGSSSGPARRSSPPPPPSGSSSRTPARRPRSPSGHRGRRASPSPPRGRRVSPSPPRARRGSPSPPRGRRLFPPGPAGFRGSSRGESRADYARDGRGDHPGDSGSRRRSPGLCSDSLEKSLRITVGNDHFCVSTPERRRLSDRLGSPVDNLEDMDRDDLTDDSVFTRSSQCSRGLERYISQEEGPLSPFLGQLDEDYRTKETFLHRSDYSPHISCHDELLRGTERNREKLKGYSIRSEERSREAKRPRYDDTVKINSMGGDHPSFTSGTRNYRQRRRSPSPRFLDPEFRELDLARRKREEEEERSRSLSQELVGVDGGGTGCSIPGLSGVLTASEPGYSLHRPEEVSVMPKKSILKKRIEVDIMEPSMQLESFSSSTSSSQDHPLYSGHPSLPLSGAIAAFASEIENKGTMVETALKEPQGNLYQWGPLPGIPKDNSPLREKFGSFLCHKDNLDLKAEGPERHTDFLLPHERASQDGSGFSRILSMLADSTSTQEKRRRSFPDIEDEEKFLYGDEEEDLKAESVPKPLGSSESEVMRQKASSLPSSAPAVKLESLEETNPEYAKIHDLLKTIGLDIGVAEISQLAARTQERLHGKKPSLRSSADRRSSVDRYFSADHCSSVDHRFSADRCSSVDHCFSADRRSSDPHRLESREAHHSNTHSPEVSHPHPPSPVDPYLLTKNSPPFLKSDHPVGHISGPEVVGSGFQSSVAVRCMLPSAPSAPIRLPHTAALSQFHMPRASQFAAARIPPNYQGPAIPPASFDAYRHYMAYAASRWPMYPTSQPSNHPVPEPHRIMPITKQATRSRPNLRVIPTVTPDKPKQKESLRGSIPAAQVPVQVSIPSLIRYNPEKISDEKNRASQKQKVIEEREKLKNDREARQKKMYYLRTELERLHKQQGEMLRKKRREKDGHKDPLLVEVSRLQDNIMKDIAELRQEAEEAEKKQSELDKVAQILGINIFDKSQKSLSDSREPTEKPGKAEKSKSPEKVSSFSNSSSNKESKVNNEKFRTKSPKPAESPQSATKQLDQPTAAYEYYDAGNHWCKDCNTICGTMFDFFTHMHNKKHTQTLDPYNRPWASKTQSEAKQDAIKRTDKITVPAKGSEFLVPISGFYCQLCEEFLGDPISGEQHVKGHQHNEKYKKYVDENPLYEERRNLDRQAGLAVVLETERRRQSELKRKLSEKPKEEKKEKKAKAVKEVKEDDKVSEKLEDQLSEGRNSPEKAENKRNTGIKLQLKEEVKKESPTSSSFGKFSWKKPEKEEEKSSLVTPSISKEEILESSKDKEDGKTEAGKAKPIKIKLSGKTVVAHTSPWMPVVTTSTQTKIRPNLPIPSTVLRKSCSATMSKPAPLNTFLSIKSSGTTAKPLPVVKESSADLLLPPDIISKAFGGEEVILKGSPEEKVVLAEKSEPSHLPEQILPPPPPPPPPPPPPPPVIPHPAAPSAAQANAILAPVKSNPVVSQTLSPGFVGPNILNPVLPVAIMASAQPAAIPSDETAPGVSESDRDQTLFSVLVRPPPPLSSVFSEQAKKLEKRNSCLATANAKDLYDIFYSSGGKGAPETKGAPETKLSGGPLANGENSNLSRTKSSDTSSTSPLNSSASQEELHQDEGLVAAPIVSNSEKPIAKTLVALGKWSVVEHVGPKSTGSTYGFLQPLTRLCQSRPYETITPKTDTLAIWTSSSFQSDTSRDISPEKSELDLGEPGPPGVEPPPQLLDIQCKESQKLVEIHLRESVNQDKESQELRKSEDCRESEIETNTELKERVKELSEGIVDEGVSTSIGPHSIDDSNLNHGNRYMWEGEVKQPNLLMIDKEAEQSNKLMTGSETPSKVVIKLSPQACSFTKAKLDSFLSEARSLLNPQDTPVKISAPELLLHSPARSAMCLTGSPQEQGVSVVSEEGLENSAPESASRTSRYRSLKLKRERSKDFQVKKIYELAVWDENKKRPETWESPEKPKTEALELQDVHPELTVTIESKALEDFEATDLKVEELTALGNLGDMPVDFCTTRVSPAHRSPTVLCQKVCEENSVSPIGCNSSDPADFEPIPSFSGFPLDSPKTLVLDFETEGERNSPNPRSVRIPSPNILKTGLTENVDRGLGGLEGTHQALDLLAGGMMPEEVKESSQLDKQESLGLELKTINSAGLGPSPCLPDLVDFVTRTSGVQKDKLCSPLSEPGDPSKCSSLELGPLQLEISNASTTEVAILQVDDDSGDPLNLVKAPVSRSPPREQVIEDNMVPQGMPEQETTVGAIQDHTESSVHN
Sequence of UniProt Q9H269 (Q9H269 whole entry, looked up): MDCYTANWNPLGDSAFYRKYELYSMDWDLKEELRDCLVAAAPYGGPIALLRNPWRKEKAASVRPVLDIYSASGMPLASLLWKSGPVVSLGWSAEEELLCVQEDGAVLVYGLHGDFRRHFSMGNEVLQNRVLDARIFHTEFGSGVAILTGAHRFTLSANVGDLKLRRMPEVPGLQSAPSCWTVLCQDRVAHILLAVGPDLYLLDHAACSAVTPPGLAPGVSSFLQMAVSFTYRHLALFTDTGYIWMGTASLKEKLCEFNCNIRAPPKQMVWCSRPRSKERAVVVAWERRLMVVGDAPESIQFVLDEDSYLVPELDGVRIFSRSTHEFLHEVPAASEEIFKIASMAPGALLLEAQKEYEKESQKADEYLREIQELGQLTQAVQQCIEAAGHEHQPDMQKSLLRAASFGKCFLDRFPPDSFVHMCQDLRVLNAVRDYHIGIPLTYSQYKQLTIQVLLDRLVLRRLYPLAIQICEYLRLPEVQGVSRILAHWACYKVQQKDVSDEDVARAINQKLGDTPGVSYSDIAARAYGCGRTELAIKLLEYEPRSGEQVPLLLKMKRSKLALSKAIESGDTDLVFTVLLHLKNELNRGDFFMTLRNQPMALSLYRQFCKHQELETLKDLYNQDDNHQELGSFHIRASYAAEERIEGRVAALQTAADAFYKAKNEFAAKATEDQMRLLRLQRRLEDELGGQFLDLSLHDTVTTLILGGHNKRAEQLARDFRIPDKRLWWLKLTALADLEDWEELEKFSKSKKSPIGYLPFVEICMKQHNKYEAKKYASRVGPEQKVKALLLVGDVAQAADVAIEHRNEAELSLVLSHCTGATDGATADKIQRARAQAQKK
Sequence of UniProt P30291 (P30291 whole entry, looked up): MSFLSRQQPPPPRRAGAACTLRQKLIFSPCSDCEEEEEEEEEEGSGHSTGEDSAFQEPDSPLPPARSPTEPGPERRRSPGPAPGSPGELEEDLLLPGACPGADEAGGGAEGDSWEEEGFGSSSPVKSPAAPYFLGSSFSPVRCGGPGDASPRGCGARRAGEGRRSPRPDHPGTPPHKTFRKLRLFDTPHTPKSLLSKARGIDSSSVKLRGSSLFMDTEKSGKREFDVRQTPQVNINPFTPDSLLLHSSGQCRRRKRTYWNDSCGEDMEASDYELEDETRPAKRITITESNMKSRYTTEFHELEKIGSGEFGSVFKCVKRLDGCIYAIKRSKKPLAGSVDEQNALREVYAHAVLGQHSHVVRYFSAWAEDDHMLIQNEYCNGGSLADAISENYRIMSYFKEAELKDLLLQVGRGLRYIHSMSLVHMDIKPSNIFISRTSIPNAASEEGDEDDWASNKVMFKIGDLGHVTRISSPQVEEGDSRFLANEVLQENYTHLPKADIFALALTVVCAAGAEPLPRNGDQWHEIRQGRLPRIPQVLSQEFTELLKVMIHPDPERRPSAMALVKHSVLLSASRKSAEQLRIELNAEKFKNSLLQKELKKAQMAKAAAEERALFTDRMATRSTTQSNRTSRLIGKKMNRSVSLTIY

Target | log2 fold change [1] | log2 fold change [2] | log2 fold change [3] | log2 fold change [4] | log2 fold change [5] | log2 fold change [6] | log2 fold change [7] | log2 fold change [8] | log2 fold change [9] | log2 fold change [10]
ZNF598 isoform 3 (UniProt Q86UK7) | -0.01 | -0.095 | 0.025 | 0.004 | 0.015 | 0.004 | -0.039 | 0.009 | 0.012 | 0.007
ZNF318 (UniProt Q5VUA4) | 0.033 | -0.177 | 0.034 | -0.055 | -0.002 | 0.03 | 0.117 | 0.03 | 0.142 | 0.025
USP22 (UniProt Q9UPT9) | 0.102 | -0.044 | 0.034 | 0.017 | -0.027 | -0.007 | 0.055 | 0.02 |  | -0.011
ZNF593 (UniProt O00488) | -0.005 | -0.07 | -0.135 | 0.044 | -0.011 | -0.006 | -0.088 |  | 0.231 | 
WIPI1 (UniProt Q5MNZ9) | -0.046 | 0.013 | 0.036 |  | 0.099 | -0.009 | 0.029 | -0.189 | 0.008 | -0.017
ZNF346 (UniProt Q9UL40) | 0.05 | 0.036 | -0.009 |  | -0.029 | -0.006 | 0.062 | -0.03 | 0.019 | 0.046
XPOT (UniProt F5GYW6) |  |  |  |  |  |  |  |  | 0.121 | 
ZKSCAN8 (UniProt Q15776) |  | -0.053 | 0.059 | 0.037 | 0.009 | 0.2 | -0.206 | -0.084 | -0.001 | 0
ZBTB40 (UniProt Q9NUA8) | 0.09 | -0.089 | 0.03 | -0.032 | 0.048 |  |  | -0.187 | -0.038 | -0.246
UNKL (UniProt E9PDK2) |  |  |  | -0.008 | -0.042 | 0.044 | 0.106 |  |  | 
VANGL1 (UniProt Q8TAA9) | 0.005 | 0.088 | -0.054 | 0.078 | 0.054 | -0.011 | -0.072 | -0.023 | -0.071 | 0.011
ZFYVE19 isoform 3 (UniProt Q96K21) |  |  |  |  |  |  |  |  | -0.006 | 
VASN (UniProt Q6EMK4) |  | -0.161 | -0.087 |  | 0.096 | 0.2 | 0.02 |  |  | 
ZNF146 (UniProt Q15072) |  |  |  |  | 0.12 |  |  |  |  | 
WAC isoform 5 (UniProt Q9BTA9) |  | -0.119 | -0.359 |  | -0.117 |  |  |  |  | 
VPS16 (UniProt Q9H269) | 0.032 | -0.082 | 0.002 | -0.006 | 0 | 0.049 | -0.069 | 0.031 | -0.004 | 0.013
VHL (UniProt P40337) | -0.06 | -0.117 | -0.009 | -0.034 | -0.047 | 0.143 | -0.047 | 0.05 |  | -0.029

Target | log2 fold change [1] | log2 fold change [2] | log2 fold change [3] | log2 fold change [4] | log2 fold change [5] | log2 fold change [6] | log2 fold change [7] | log2 fold change [8] | log2 fold change [9] | log2 fold change [10]
URGCP (UniProt Q8TCY9) |  | 0.168 |  | -0.19 | -0.005 |  |  | 0.003 |  | 0.006
ULK3 isoform 4 (UniProt Q6PHR2) | -0.014 |  | 0.004 | 0.039 | 0.016 | -0.089 | -0.061 |  | 0.089 | 
USP9X (UniProt Q93008) | -0.009 | -0.114 | 0.016 | 0.026 | -0.04 | 0.007 | 0.023 | 0.016 | 0.013 | 0.002
ZSWIM8 isoform 4 (UniProt A7E2V4) | 0.078 | 0.149 | -0.171 | 0.088 | -0.226 | 0.035 | -0.071 | -0.034 |  | -0.073
ZNF281 (UniProt Q9Y2X9) |  | -0.16 | 0.025 |  | 0.095 |  |  |  |  | 
ZSCAN21 (UniProt Q9Y5A6) | -0.11 |  |  |  |  | 0.031 | 0.103 |  |  | 
WEE1 (UniProt P30291) |  | -0.194 | 0.498 (active) | 0.145 | -0.072 | -0.035 | 0.11 | 0.018 | 0.055 | 0.129
YBEY (UniProt P58557) |  |  | -0.056 | 0.016 | -0.066 | -0.037 | 0.071 |  |  | 
ZDHHC17 (UniProt Q8IUH5) | -0.44 | 0.074 |  | -0.053 | -0.04 | -0.044 | 0.183 | 0.037 | -0.032 | 0.24
UTRN isoform 2 (UniProt P46939) | -0.084 |  | -0.166 |  |  | -0.012 | -0.037 |  |  | 
WSB1 (UniProt Q9Y6I7) | 0.184 | -0.014 |  |  | 0.12 |  |  |  |  | 
ZNF644 (UniProt Q9H582) | 0.003 | -0.038 | -0.058 | 0.025 | -0.02 | 0.028 | -0.011 | -0.018 |  | -0.024
ZNF845 (UniProt Q96IR2) | 0.011 | -0.149 | 0.314 | -0.001 | 0.093 |  |  | -0.018 | 0.035 | 0.035
UNC13A (UniProt Q9UPW8) | -0.643 |  | -0.11 |  |  |  |  | -0.067 |  | -0.076
ZYG11A (UniProt Q6WRX3) | -0.18 | 0.018 | -0.013 |  |  |  |  | -0.08 | 0.212 | -0.029
WAS (UniProt P42768) | -0.028 |  | 0.032 |  | 0.365 | 0.004 | 0.08 | -0.041 |  | 0.215
